In the supplement of paper PMC7530171:
Counter-ions that a name gives are not always drawn. ± gives the standard deviation.

Each molecule was assayed on THP-1 (assay: THP-1 cell loss relative to DMSO control; higher = more host cell loss (toxicity); extreme values may be limits of the assay). Conditions: 10 µM; 4 days; infection: M. tuberculosis H37Rv.
Description: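 OICR kinase inhibitor library screened in duplicate at 10 uM against M. tuberculosis-infected THP-1 macrophages, 4 days at 37 C. THP-1 cell loss (cytotoxicity or loss of adherence) was quantified from Hoechst-stained nuclei counts by high-content imaging and normalised to the 1% DMSO control; 100 = complete loss of host cells.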

Row | Structure (SMILES) | THP-1 cell loss [%]
1 | NCC(=O)Nc1ccc(-n2nc(C(F)(F)F)cc2-c2ccc3c(ccc4ccccc43)c2)cc1 | 33.1 ± 2.5
2 | O=C(NOCC1CC1)c1cc(Br)c(F)c(F)c1Nc1ccc(I)cc1Cl | 55.1 ± 9.2
3 | O=C(Nc1c[nH]nc1-c1nc2ccc(CN3CCOCC3)cc2[nH]1)NC1CC1 | 100
4 | NCc1ccc(Nc2ncc(F)c(Nc3ccccc3)n2)cc1 [Dianilinopyrimidine_01] | 88.5 ± 16
5 | CCCCCCCC(=O)OCCOC(=O)CCCCCCC [Dioctanoylglycol] | 4.61 ± 6.5
6 | COc1cc2c(Oc3ccc4[nH]c(C)cc4c3F)ncnc2cc1OCCCN1CCCC1 [Cediranib] | 91.7 ± 12
7 | NC(=O)Nc1cc(-c2cccc(F)c2)sc1C(=O)N[C@H]1CCCNC1 | 84.2 ± 22
8 | Oc1cc(-c2nc(-c3ccccc3)[nH]c2-c2ccncc2)ccc1Cl | 100
9 | COc1cc(CCc2cc(NC(=O)c3ccc(N4CC(C)NC(C)C4)cc3)n[nH]2)cc(OC)c1 (stereo not given) | 45.7 ± 11
10 | C[C@@H](Oc1cc(-c2cnn(C3CCNCC3)c2)cnc1N)c1c(Cl)ccc(F)c1Cl | 33.8 ± 9.9
11 | CNC(=O)c1ccccc1Sc1ccc2c(/C=C/c3ccccn3)n[nH]c2c1 [Axitinib] | 14.9 ± 11
12 | COc1cc(OC2CCN(C)CC2)ccc1Nc1ncc2c(n1)n(C1CCCC1)c(=O)n2C | 87.6 ± 18
13 | C=CCn1c(=O)c2cnc(Nc3ccc(N4CCN(C)CC4)cc3)nc2n1-c1cccc(C(C)(C)O)n1 | 37 ± 4.8
14 | COc1ccc(-c2ccc3c(N4CCOCC4)nc(N4C[C@@H](C)O[C@@H](C)C4)nc3n2)cc1CO | 53.5 ± 18
15 | O=C1NCCc2[nH]c(-c3ccncc3)cc21 | 100
16 | Nc1cc(C(F)(F)F)c(-c2cc(N3CCOCC3)nc(N3CCOCC3)n2)cn1 | 73.3 ± 38
17 | CCc1cncnc1N1CCN(Cc2nc3ccc(C(F)(F)F)cc3[nH]2)CC1 | 92.6 ± 10
18 | CNC(=O)c1cc(Oc2ccc(NC(=O)Nc3ccc(Cl)c(C(F)(F)F)c3)cc2)ccn1 [Sorafenib] | 100
19 | CN1CC[C@H](c2c(O)cc(O)c3c(=O)cc(-c4ccccc4Cl)oc23)[C@H](O)C1 [Alvocidib] | 100
20 | CN(C)C/C=C/C(=O)Nc1cc2c(Nc3ccc(F)c(Cl)c3)ncnc2cc1O[C@H]1CCOC1 | 77.6 ± 2.9

Row | Structure (SMILES) | THP-1 cell loss [%]
21 | COc1ccc(Cl)cc1NC(=O)Nc1cc(C)nc2ccccc12 | 9.3 ± 13
22 | Cn1cc(/C=C2\C(=O)Nc3cccnc32)c2ccccc21 | 41.8 ± 0.73
23 | CO[C@H]1C[C@@H]2CC[C@@H](C)[C@@](O)(O2)C(=O)C(=O)N2CCCC[C@H]2C(=O)O[C@H]([C@H](C)C[C@@H]2CC[C@@H](OCCO)[C@H](OC)C2)CC(=O)[C@H](C)/C=C(\C)[C@@H](O)[C@@H](OC)C(=O)[C@H](C)C[C@H](C)/C=C/C=C/C=C/1C [Everolimus] | 22 ± 0.045
24 | COc1cc(Nc2ncc(F)c(Nc3ccc4c(n3)N(COP(=O)(O)O)C(=O)C(C)(C)O4)n2)cc(OC)c1OC | 59.6 ± 57
25 | CCN(CC)CCCCN1c2ccccc2Oc2ccc(Cl)cc21 [10-DEBC hydrochloride] | 29.4 ± 13
26 | COc1cc2c(Oc3ccc(NC(=O)C4(C(=O)Nc5ccc(F)cc5)CC4)cc3F)ccnc2cc1OCCCN1CCOCC1 | 100
27 | CC[C@@H]1C(=O)N(C)c2cnc(Nc3ccc(C(=O)N[C@H]4CC[C@H](N5CCN(CC6CC6)CC5)CC4)cc3OC)nc2N1C(C)C | 100
28 | c1cc(OCCN2CCCCC2)cc(-c2n[nH]c3ccc(-c4nnc[nH]4)cc23)c1 | 3.37 ± 4.8
29 | CS(=O)(=O)CCNCc1nc(-c2ccc3ncnc(Nc4ccc(OCc5cccc(F)c5)c(Cl)c4)c3c2)cs1 | 37.5 ± 15
30 | N#Cc1c(NC(=O)c2cccc3ccccc23)sc2c1CCCC2 | 60.6 ± 15
31 | C=CC(=O)Nc1cc2c(Nc3ccc(F)c(Cl)c3)ncnc2cc1C#CC(C)(C)N1CCN(C)CC1 | 100
32 | Nc1cc(N)c(N)cc1N [FAK Inhibitor 14] | 11.9 ± 4
33 | Nc1nc(OCC2CCCCC2)c2[nH]cnc2n1 | 3.9 ± 5.5
34 | Nc1nccc(Oc2ccc(NC(=O)c3c[nH]cc(-c4ccc(F)cc4)c3=O)cc2F)c1Cl | 48.1 ± 23
35 | O=[N+]([O-])c1ccc(-c2nc(-c3ccc(F)cc3)c(-c3ccncc3)[nH]2)cc1 | 17 ± 3.5
36 | O=C(NCCCNc1nc(Nc2cccc(NC(=O)N3CCCC3)c2)ncc1I)c1cccs1 | 100
37 | CC(C)(C)n1nc(-c2cccc3ccccc23)c2c(N)ncnc21 [1-Naphthyl PP1] | 13.6 ± 19
38 | CC(C)CC(=O)Nc1n[nH]c2c1CN(C(=O)C1CCN(C)CC1)C2(C)C | 100
39 | COc1ccc(C(=O)Nc2sc3c(c2C(N)=O)CCCC3)cc1OC | 100
40 | CCn1c(-c2nonc2N)nc2c(C#CC(C)(C)O)ncc(OC[C@H]3CCCNC3)c21 | 15.8 ± 3.6
